# Screen size: about 53,000 sequences; about 3,700 (7%) were called active.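 How the source made its calls: active means gene knockdowns whose robust z-score for IL-1 alpha signal is at least 2 or at most -2, so actives lie on both sides; inactive means the rest.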 Shown is part of a subset that was picked to be rich in actives.
# Experiment: Components of the Cytosolic LPS Sensing Pathway: Gene Identification via Genome-wide siRNA Screen;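 further: robust z of the log signal after scaling to non-targeting control siRNA wells of the plate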
# Details: RAW264.7 macrophages, IL-1a HTRF, actives lie on both sides, screened at 100 nM (by protocol), cells primed 5 h with Pam3CSK4 first
# Procedure, shortened: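 RAW264.7; siRNA 100 nM final, RNAiMAX, 48h 37 degrees C; Pam3CSK4 5 h; LipidA + TransIT-TKO 24 h; IL-1a HTRF; CellTiter-Glo viability; robust z vs negative-control median.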
row,Sequence,z-score
1,GCCACGCAAUAAAGCAUCUTT against Sars,-0.284 (inactive)
2,GGAAGUUAGCUCCUAAAUATT against Pirt,-0.383 (inactive)
3,GGCUCAAUAAAAUGAAGUGTT against Elovl2,2.03 (active)
4,AAUGCUCAGAAAGAAUAACTT against Sprr2e,-0.31 (inactive)
5,GCUUACUAAUGCGGAUUACTT against 5330438D12Rik,-2.41 (active)
6,CCAGAUGGAAAGCGAAAAATT against Thra,-0.27 (inactive)
7,GGGAAUGCUUAUGUAGGCATT against Aldh3b1,-1.03 (inactive)
8,GCAAUUCAGGUUUACUACATT against Fgg,0.00733 (inactive)
9,GGAUUAUGAUCCAGAAUUCTT against Omd,2.96 (active)
10,CGAGAGGUUUGUCCAUAGATT against Tac4,-0.86 (inactive)
11,CCGGGUCAGGACAAUUCAUTT against Hsd17b1,1.87 (inactive)
12,AGUUAGCCUUGAGGAGAAUTT against Olfr1512,0.503 (inactive)
13,GGGCUUAAGCUUUGAGGGUTT against Foxs1,0.213 (inactive)
14,CGAUUAGUCUCUCAUUAUUTT against Ipo11,-1.12 (inactive)
15,GGGACUAAUGUUUUGCCUATT against Krt16,-2.62 (active)
16,GCAGGUUAGAGUCACUUGUTT against Trim67,0.143 (inactive)
17,CGGUAAACUGGUUUUACUUTT against Otulin,1.8 (inactive)
18,GUGUCCAGUCCUAAAACGATT against Trib3,1.66 (inactive)
19,CCUCACUGUGGUAACAUUATT against Olfr452,1.84 (inactive)
20,GCCGUUCACCAUGAAAUGGTT against Prkci,-0.898 (inactive)
21,GGAACACUCCAGUUUGAAUTT against Thsd1,1.09 (inactive)
22,GCCGUCACAAGAACUGAACTT against Apon,-0.24 (inactive)

row,Sequence,z-score
1,GCUGACUCCGUGUUUUUAATT against Arhgef18,-0.539 (inactive)
2,CCACCCUGUGAAAAAGUCATT against Ccr3,-1.08 (inactive)
3,GGAACAUUGAAAGGAUUAATT against Smc3,-1.9 (inactive)
4,GGGAACAAACCUUGAUUCUTT against Adam24,3.49 (active)
5,CCCAUUGGAACUGCUGUAATT against Metrnl,0.932 (inactive)
6,GCUAUUCUGAUGCGUGGAGTT against Coq2,-1.24 (inactive)
7,GCUUCAUCCUAGCGGUUUGTT against Dad1,-0.899 (inactive)
8,GGUGAAAGUACUGAGGAAGTT against Rlim,2.45 (active)
9,CGUAGAUGUCCUAGAAUUGTT against Rundc1,1.37 (inactive)
10,GGCCAAAAGGUUGAGCAGUTT against Nsun2,0.311 (inactive)
11,GCUGUCGUUGAAGGCAUUGTT against Olfr317,-0.828 (inactive)
12,CCUACUGGUUGAAAAUAUUTT against Tceanc2,1.16 (inactive)
13,CGUGUGAAGCAGUUAUGAUTT against Pbx3,1.02 (inactive)
14,CCAUAUCUAUGAUAUGGUUTT against Piezo2,-2.18 (active)
15,GGAGGUUCAACAUGAAAAUTT against Lingo2,-0.253 (inactive)
16,GGUAGGAAGCUAGAGAAAUTT against Synj2,0.139 (inactive)
17,GCUUUAGUGACGGCUCGAATT against Zscan2,2.07 (active)
18,GGAGAGUAAAUACCGACAGTT against Homer2,-0.133 (inactive)
19,CCUAAUUGUAGUAGUACUATT against Olfr117,-0.955 (inactive)
20,GGACAUAAGAGAAUGGUCATT against Lpp,2.07 (active)
21,GGGUUUAUGGGCAUGUCCCTT against Adipor2,-0.964 (inactive)
22,CCAGCUUUGGGAAAUACCGTT against Sertad1,-2.39 (active)

row,Sequence,z-score
1,GGAAUAAGGAAGUUAUUGGTT against Olfr706,-0.356 (inactive)
2,GGAAUUCAUUGCUAUUAUGTT against Cetn3,2.12 (active)
3,GGAGUUUUCAUGCCUACAATT against Odam,2.58 (active)
4,GGAGCUCUGGCACUUUGUCTT against Gramd1b,0.37 (inactive)
5,CCUGUUGAGUACUGUGCUGTT against Olfr987,-0.437 (inactive)
6,GGUUAGCCAGCUGAAUCAATT against Cxxc4,1.89 (inactive)
7,GGAUGAGAACAGCAACCAGTT against Bcl7b,-2.22 (active)
8,CCAACACGUUGCACAGAGUTT against A830073O21Rik,0.611 (inactive)
9,GCAACUAGCGUGUGUUCCUTT against Arpc1a,2.4 (active)
10,CCAGUAAGUUGCAUUCGAATT against Defb8,0.675 (inactive)
11,GGCUUGAAGUUCAUUUAUUTT against Nkiras2,-1.03 (inactive)
12,GGAUGUGACUCAGAUUGGGTT against Tmem171,0.0209 (inactive)
13,GGACAUAGAUCUACCUGAATT against Ctsb,-1.48 (inactive)
14,GCUCCAUGAAACCCACUCUTT against Zmiz1,-0.656 (inactive)
15,GGACAUGAACCUCUUCAAATT against Fads2,0.632 (inactive)
16,GAAAAGUGCACCAUCAGCCTT against Ly6g5b,-2.27 (active)
17,GGAGAUUUUGGUGGCUAUUTT against Uqcrfs1,-1.1 (inactive)
18,GGAAUACGACAGAACUCCATT against Extl1,0.218 (inactive)
19,CCCUGACCUUGUGGUAGAATT against Aspdh,-0.165 (inactive)
20,CGACCAUACGAAUGCGGCATT against Zfp865,0.498 (inactive)
21,CGAAAGGUCAAAUUAACAGTT against Serpinb5,1.23 (inactive)
22,GGGUCUUAUCUCGAUGAGGTT against Flt3l,-0.199 (inactive)

row,Sequence,z-score
1,GGCCUUCACCAAAAGCAUCTT against Ncf2,-0.661 (inactive)
2,GGACCAAGCUGUUAUUAACTT against Dhodh,0.46 (inactive)
3,GGACCUAUACAAGGGAGGUTT against Il1f10,1.17 (inactive)
4,GGUCAUUGAGCUGAUGGACTT against Elovl1,4.34 (active)
5,GGGUACCUACAUAGACAAGTT against Rps11,0.0651 (inactive)
6,GGAGAGAAAAAAGUCUCUCTT against Olfr66,2.55 (active)
7,CCAUCUUGACAUCUCGUGUTT against Olfr592,-1.9 (inactive)
8,CCACGUAUUGUUAGUAGAATT against Ei24,0.251 (inactive)
9,GCCACUUAAUGUCACUUUATT against Bag2,0.652 (inactive)
10,GGAGAUCCGAGUGAGGAAUTT against Eif3b,2.91 (active)
11,GGGCUAUGUACCCUAUAAUTT against Eps8l1,-1.37 (inactive)
12,GCGAAAGAUAUUGUGGAAGTT against Dixdc1,-0.511 (inactive)
13,GCGGUAUGAGAAGGUUCCATT against Rap2a,3.48 (active)
14,GGGACAUAUCUGAAGCAAGTT against Rps26,0.896 (inactive)
15,GGAGAAGUCCAUACGGAUCTT against Gpr18,0.184 (inactive)
16,GGAAUCCUCUGAAUAACCUTT against Vmn1r172,-1.14 (inactive)
17,CCCACCAGUAAGGAGUUCATT against Dido1,-0.177 (inactive)
18,GGACAAAAGGCUGAGCAUCTT against Flt1,-0.235 (inactive)
19,GGCAAAGUUGUCCUAAGGUTT against Rab27b,2.54 (active)
20,GGGACCAGAACCACAAACATT against Ghsr,-1.62 (inactive)
21,CGAUAAGAACACCUAUAUUTT against Sf3b1,-3.26 (active)
22,CCUCUCUAGGCCAUGUUCUTT against 1110008P14Rik,0.381 (inactive)

row,Sequence,z-score
1,GGACGUGUUUUACAAAUACTT against Srsf1,-0.979 (inactive)
2,GGGCAAGGAGACAGAAUUCTT against Fgf18,0.927 (inactive)
3,GGGUGAAUUCUGUCUAUGUTT against Far1,0.0586 (inactive)
4,GCGGCACUUUAUCAUUAUCTT against Hint3,0.398 (inactive)
5,GGAGAAGCAGAUUCUUCAATT against Calhm6,-0.0547 (inactive)
6,GCUUAGAAUCUCUGGACAATT against Rnf168,3.21 (active)
7,CCUUUGAGCCAGUUAUUUATT against Slc25a27,0.366 (inactive)
8,CGAGAUAGAGUCUGGAAUUTT against 1700092C17Rik,3.91 (active)
9,GAAUUGUCUUACUUGGAAATT against Gimap4,2.05 (active)
10,CCAAUAAAAGUUGAGAGCUTT against Krt18,-0.272 (inactive)
11,GGAGAAAAAAUUCUUAUCCTT against Prmt2,-0.31 (inactive)
12,CCUAACGGUCAGAAGUUGATT against Ccng1,0.39 (inactive)
13,CCACUUUUGUAAUGGAAGCTT against Mfsd6l,1.89 (inactive)
14,GGUGUGCCUAUGUUAUAGUTT against Slc13a5,-0.982 (inactive)
15,GGGUUAUCCGUAUGUUUUCTT against Olfr557,0.964 (inactive)
16,GGAGUGCGGACGAUAAUACTT against Ppp1r3f,-1.97 (inactive)
17,GCUGGAGAUCAUCCUUCAGTT against Rph3al,0.742 (inactive)
18,CCUAUCAGACUGUAAUAAGTT against Kdm2b,-0.404 (inactive)
19,GGUACCUGAGUCCAUCUCATT against Sntb1,-0.219 (inactive)
20,GGGUGAUCGCACGAUUGAGTT against Casq2,0.364 (inactive)

# Source: PubChem BioAssay AID1508600 (Functional Genomics Laboratory (NCATS/FGL), 2020)
